Results taken from the supplement of paper PMC6609913.
Counter-ions that a name gives are not always drawn. ± gives the standard deviation of the averaged measurements. The full ranking holds about 1,300 compounds; the median of “normalised cell viability” is about 1, and the lowest 2% start at about 0.15. The full list was thinned out, with the lowest values kept by preference.

System: V-C8 + BRCA2 (BRCA2-proficient hamster cells)
Assay: normalised cell viability (fraction of plate median); higher = more viable cells (less toxic)
Details: 5 µM
Method in brief: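 BRCA2-deficient hamster V-C8 cells and BRCA2-restored V-C8 cells were plated in 96-well plates, and library drugs were added 24 h later at 5 μM in 100 μl medium. Exposure lasted 3 days in screen 1 and 6 days in screen 2, next to solvent-only wells. Viability was then read by resazurin assay, median-plate normalised and averaged across triplicate wells.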

SMILES | normalised cell viability (treatment time: 3 days) | normalised cell viability (treatment time: 6 days)
CO[C@]12C[C@@H](COC(=O)c3cncc(Br)c3)CN(C)[C@@H]1Cc1cn(C)c3cccc2c13 [Nicergoline] | 0.81 ± 0.019 | 0.926 ± 0.01
Fc1ccc(C(OCCN2CCN(CCCc3ccccc3)CC2)c2ccc(F)cc2)cc1 | 0.18 ± 0.0028 | 0.191 ± 0.0064
CC(=O)NC1CCSC1=O (racemic) [N-Acetyl-DL-homocysteine Thiolactone] | 1.05 ± 0.096 | 1.06 ± 0.11
C=C1CC[C@@]2(O)[C@H]3Cc4ccc(O)c5c4[C@@]2(CCN3CC2CC2)[C@H]1O5 [Nalmefene hydrochloride] | 1 ± 0.043 | 1.07 ± 0.15
NCCC(O)C(=O)NC1CC(N)C(OC2OC(CN)C(O)[C@H](O)[C@@H]2N)[C@H](OC2O[C@H](CO)[C@@H](O)[C@@H]2O)[C@@H]1O (stereo partly specified) [Butirosin disulfate salt] | 0.979 ± 0.026 | 0.868 ± 0.3
C[CH2][Hg][S]c1ccccc1C(=O)[O-].[Na+] [Thimerosal] | 0.106 ± 0.0062 | 0.118 ± 0.007
C[C@]12C[C@H]3S[C@H]3C[C@@H]1CC[C@@H]1[C@@H]2CC[C@]2(C)[C@@H](O)CC[C@@H]12 [Epitiostanol] | 1.02 ± 0.019 | 1.05 ± 0.022
CN1[C@@H]2CC[C@H]1C[C@@H](OC1c3ccccc3CCc3ccccc31)C2 [Deptropine citrate] | 0.931 ± 0.016 | 0.869 ± 0.065
CC(C)[N+](C)(CCC(C(N)=O)(c1ccccc1)c1ccccc1)C(C)C [Isopropamide iodide] | 1.04 ± 0.062 | 1.02 ± 0.11
CC(CCc1ccccc1)NC(C)C(O)c1ccc(O)cc1 (stereo unspecified) [Nylidrin] | 1.02 ± 0.0065 | 1.02 ± 0.051
C[C@@H]1C[C@@H]([C@H](O)CC2CC(=O)NC(=O)C2)C(=O)[C@@H](C)C1 [Cycloheximide] | 0.146 ± 0.008 | 0.138 ± 0.016
CCC(=O)O[C@@](Cc1ccccc1)(c1ccccc1)[C@@H](C)CN(C)C [Levopropoxyphene napsylate] | 0.979 ± 0.083 | 1.058 ± 0.0096
COc1cc([C@@H]2c3cc4c(cc3[C@H](O)[C@H]3COC(=O)[C@H]23)OCO4)cc(OC)c1OC [Podophyllotoxin] | 0.143 ± 0.0046 | 0.136 ± 0.016
C[C@]12CC[C@H](O)C[C@H]1CC[C@@H]1[C@@H]2C[C@@H](O)[C@]2(C)[C@@H](C3=CC(=O)OC3)CC[C@]12O [Digoxigenin] | 0.962 ± 0.11 | 0.986 ± 0.056
CNCC(O)c1ccc(O)cc1 (racemic) [(+,-)-Synephrine] | 1.01 ± 0.085 | 1.01 ± 0.022
COc1ccc(CCN2CCC(Nc3nc4ccccc4n3Cc3ccc(F)cc3)CC2)cc1 [Astemizole] | 0.118 ± 0.0065 | 0.102 ± 0.0063
OC(c1ccccc1)(c1ccccc1)C1CCNCC1 [Azacyclonol] | 0.985 ± 0.041 | 1.03 ± 0.042
C[C@@H]1CC[C@H]2[C@@H](C)C(=O)O[C@@H]3O[C@@]4(C)CC[C@@H]1[C@]32OO4 [Artemisinin] | 0.794 ± 0.024 | 0.87 ± 0.095
